Data published in ChEMBL document CHEMBL1157539, “Thousands of chemical starting points for antimalarial lead identification” (Nature, 2010).

Key:
Assay type in all cases: functional
[1] = tested on: Plasmodium falciparum; assay: GSK_TCMDC: Inhibition of Plasmodium falciparum 3D7 in whole red blood cells, using parasite LDH activity as an index of growth. Test compounds present at 2uM
[2] = tested on: Plasmodium falciparum; assay: GSK_TCMDC: Inhibition of Plasmodium falciparum Dd2 in whole red blood cells, using parasite LDH activity as an index of growth. Test compounds present at 2uM
[3] = tested on: HepG2; assay: GSK_TCMDC: Percent inhibition of human HepG2 cell line. Test compounds present at 10uM.

SMILES | Inhibition [1] [%] | Inhibition [2] [%] | Inhibition [3] [%]
CC1CNC(c2ccc(NC(=O)c3ccc(C(=O)Nc4ccc(C5=NC(C)CN5)cc4)cc3)cc2)=N1.CS(=O)(=O)O (stereo not drawn) | 99 | 100 | 15
CCOc1ccc(N2CCN(CCCCNC(=O)c3ccc(NC(=O)c4ccc(Cl)cc4)cc3)CC2)c(OCC)c1 | 100 | 65 | 36
CC(Nc1ccc2c(c1)OCCO2)C(=O)Nc1cc(C(F)(F)F)ccc1N1CCOCC1 (stereo not drawn) | 98 | 70 | 0
Cc1nc2ccc(-c3ccc(OC(F)(F)F)cc3)cc2c(O)c1C#N | 98 | 97 | 0
O=S(=O)(Nc1cccc(CCN2CCC(N3CCCCC3)CC2)c1)c1ccccc1C(F)(F)F | 82 | 32 | 21
Cn1cnc(CCNC(=O)c2ccc(-c3ccc(-c4nc5cc(C(F)(F)F)ccc5[nH]4)s3)cc2)c1 | 100 | 99 | 75
Cc1cccc2nc(-c3cccc(-c4cccc(NC(=O)NCc5cccc(F)c5)c4)c3)[nH]c12 | 98 | 32 | 11
CC(C)CNCc1ccc(-c2ccc(CN(C(=O)NCCc3ccccc3)C3CCN(Cc4ccccc4)CC3)cc2)cc1.O=C(O)C(F)(F)F | 98 | 62 | 37
CCN1CCN(c2cc(C)c3cc(NC(=O)c4cccc(Cl)c4)ccc3n2)CC1 | 100 | 58 | 4
N#CCCN1CCN(Cc2ccc(-c3ccc(-c4nc5cc(F)ccc5[nH]4)s3)cc2)CC1.O=C(O)C(F)(F)F | 99 | 38 | 58
Cn1cc(CCNc2ccnc(NCCc3coc4ccccc34)n2)c2ccccc21 | 87 | 28 | 26
N#Cc1ccc2c(c1)CCN(CCCn1c(-c3ccc4ccccc4c3)nc3ccncc31)CC2 | 100 | 97 | 38
CCCCCCSc1nnc(COc2cccc3ccccc23)n1-c1ccc(OC)cc1 | 99 | 100 | 19
N#Cc1c(N)n(CCc2ccc(F)cc2)c2nc3ccccc3nc12 | 92 | 36 | 8
COc1ccccc1NC(=O)CSc1nc2cccnc2n1-c1ccccc1OC | 94 | 91 | 0
Cl.Oc1ccc(-c2ccccc2)cc1CNC1CCCCC1 | 95 | 100 | 24
CC(C)NCc1ccc(-c2cccc(CN3CCC(c4ccccc4)CC3)c2)c(C(=O)NCC2CCCCC2)c1.O=C(O)C(F)(F)F | 98 | 76 | 42
Br.c1cc(C2=NC3CCCCC3N2)ccc1OCCCCCOc1ccc(C2=NC3CCCCC3N2)cc1 (stereo not drawn) | 100 | 23 | 80
Cc1ccc(O)c(-c2cc(C(=O)Nc3ccc(S(=O)(=O)N4CCCC(C)C4)cc3)[nH]n2)c1 (stereo not drawn) | 96 | 97 | 27
COc1ccc(CCNc2nc(NCCc3cnc[nH]3)nc(NCc3cccc4ccccc34)n2)cc1OC | 98 | 16 | 2
Cl.O=C1COc2cc(Cl)c(CNC3CCN(CCc4ccnc5c(F)cc(F)cc45)CC3)nc2N1 | 98 | 49 | 96

SMILES | Inhibition [1] [%] | Inhibition [2] [%] | Inhibition [3] [%]
CCOC(=O)NOC(C(=O)O)c1ccccc1 (stereo not drawn) | 99 | 17 | 4
CC(C)[C@H](NCC(=O)c1ccccc1)C(=O)O.Cl | 99 | 0 | 6
COc1ccc2cc(-c3nc(-c4c(Cl)cccc4Cl)[nH]c3-c3ccnc(NCCCN4CCN(C)CC4)c3)ccc2c1.O=C(O)C(F)(F)F | 98 | 80 | 10
Cl.N=C(NC1CC1)c1ccc2[nH]c(CCCCCc3nc4cc(C(=N)NC5CC5)ccc4[nH]3)nc2c1 | 89 | 72 | 0
COc1c(C2CCN(CCCCNC(=O)c3ccc(-c4ccc(Cl)cc4)c(O)c3)CC2)ccc2c1CCCC2 | 100 | 99 | 91
CN1CCC(C(=O)N(Cc2ccc(-c3ccc(CNCCc4ccccc4)cn3)cc2)Cc2cccc(F)c2)CC1.O=C(O)C(F)(F)F | 90 | 80 | 30
CS(=O)(=O)NCCCNCc1cccc(-c2ccc(-c3nc4ccccc4[nH]3)s2)c1.O=C(O)C(F)(F)F | 90 | 0 | 24
CN(Cc1ccc(C#N)cc1)C1CCN(c2cc(NC(=O)c3ccc(F)cc3)ccn2)CC1.O=C(O)C(F)(F)F | 86 | 10 | 24
CN(Cc1cccc(C#N)c1)C1CCN(c2cc(NC(=O)c3ccc(F)cc3)ccn2)CC1.O=C(O)C(F)(F)F | 97 | 23 | 4
Cc1ccc2c(=NN=Cc3cccc(F)c3)cc(C)[nH]c2c1 | 96 | 66 | 34
CC(C)CC(=O)N(Cc1ccc(-c2ccc(CNC3Cc4ccccc4C3)cc2)cc1)C1CCNCC1.O=C(O)C(F)(F)F | 85 | 65 | 20
CCOc1ccc(/C=C/C(=O)Nc2cccc3c2CCN(C)C3)cc1.Cl | 92 | 3 | 0
Cl.O=C(Nc1cc(Cl)cc(Cl)c1)Nc1ccnc2ccccc12 | 96 | 65 | 15
Fc1ccc2[nH]c(-c3ccc(-c4cccc(CN5CCC(CCN6CCCCC6)CC5)c4)cc3)nc2c1.O=C(O)C(F)(F)F | 100 | 100 | 96
COc1ccc(NC(=O)Nc2ccc(Nc3nc(C)cc(N(C)C)n3)cc2)cc1 | 100 | 99 | 11
CC1(C)N=C(N)N=C(N)C1c1ccc(Cl)c(Cl)c1.Cl (stereo not drawn) | 95 | 0 | 47
N#CCCN1CCN(Cc2cccc(-c3ccc(-c4nc5cc(C(F)(F)F)ccc5[nH]4)cc3)c2)CC1.O=C(O)C(F)(F)F | 100 | 63 | 23
CCOC(=O)c1ccc(-c2cnoc2-c2cc(CC)c(OC)cc2O)o1 | 100 | 97 | 12
CN1CCN(CC2(Nc3nccc(NCc4ccc(Cl)cc4Cl)n3)CCCCC2)CC1 | 98 | 58 | 98
O=C(C=Cc1ccc(Cl)c(Cl)c1)NCCCCCN1CCCC(CCCNC(=O)c2sc3ccccc3c2Cl)C1 (stereo not drawn) | 88 | 32 | 82
O=C(N[C@@H](Cc1ccccc1)C(=O)NCc1cccc(C(F)(F)F)c1)c1ccc(O)c(-c2ccc(Cl)c(Cl)c2)c1 | 96 | 97 | 0

SMILES | Inhibition [1] [%] | Inhibition [2] [%] | Inhibition [3] [%]
Oc1ccc(Cl)cc1-c1cc(C(F)(F)F)nc(-c2ccccc2)n1 | 99 | 92 | 20
COc1ccc2nc3cc(Cl)ccc3c(NCCCCCCNc3c4ccc(Cl)cc4nc4ccc(OC)cc34)c2c1.Cl.Cl.Cl.Cl | 96 | 79 | 20
Cc1cc(N2CCCC2)nc(Nc2ccc(NC(=O)C(C)Oc3ccccc3)cc2)n1 (stereo not drawn) | 100 | 58 | 42
Cc1cc(=NN=Cc2ccccc2)c2cc(C(F)(F)F)ccc2[nH]1 | 100 | 97 | 30
CC(=O)Nc1ccc(CN2CCC(NC(=O)c3ccc(-c4ccc(N(C)C)cc4)s3)CC2)cc1.O=C(O)C(F)(F)F | 100 | 57 | 20
O=c1cc(NCCCNCc2cc(F)cc(C(F)(F)F)c2)[nH]c2ccccc12 | 92 | 15 | 0
CN1CCN(c2ccc(-c3cc(-c4cc(F)c(F)c(F)c4)cnc3N)cc2)CC1 | 88 | 12 | 58
Cc1cccc(C)c1CNc1ccnc2cc(Br)ccc12.Cl | 95 | 99 | 24
COc1ccc(-c2cc3ncnc(N4CCN(CCN5CCCC5)CC4)c3s2)cc1 | 98 | 90 | 22
CO/C(=C\C=C\c1cc2cc(Cl)c(Cl)cc2[nH]1)C(=O)NCCCN1CCN(C2CCCCC2)CC1 | 99 | 97 | 60
CCOc1c(OC)ccc2c1CCN(CCN1CCC(CNC(=O)c3ccc(-c4ccc(C(F)(F)F)cc4)cc3)CC1)C2 | 100 | 21 | 54
Cl.O=C(Nc1ccc2c(c1)CCN(C1CCC1)CC2)c1ccc(-n2ccnc2)cn1 | 92 | 0 | 8
O=C(NCc1cccc(OC(F)(F)F)c1)c1cnc2c(c1)nc(-c1c[nH]c(-c3ccccc3)n1)n2CCc1c[nH]cn1 | 99 | 47 | 0
Cc1ccc(-n2cc(CNCCCn3ccnc3)c(-c3cccc(C)c3)n2)cc1 | 99 | 36 | 9
CN1CCCN(Cc2cccc(-c3cccc(NC(=O)c4ccc(C#N)cc4)c3)c2)CC1.O=C(O)C(F)(F)F | 89 | 4 | 7
COc1ccc(CNC(=O)c2cnc3c(O)cccc3c2Nc2cccc(NC(=O)c3ccc(Cl)c([N+](=O)[O-])c3)c2)cc1.O=C(O)C(F)(F)F | 86 | 21 | 48
CCOc1cc(Cc2cnc(N)nc2N)cc(OCC)c1OCCCCC(=O)OC | 95 | 0 | 0
O=C(Cc1cc(F)cc(F)c1)NC1CCN(c2ccnc3cc(Cl)ccc23)C1.O=C(O)C(F)(F)F (stereo not drawn) | 82 | 100 | 13
CCCc1ccc(C(=O)N2C(c3nccs3)C(C(N)=O)CC2(CC(C)C)C(=O)O)cc1 (stereo not drawn) | 94 | 80 | 16
